Hit rate of the full screen: of about 53,000 sequences, about 3,700 (7%) were called active. The full list was thinned out, with actives kept by preference. Unmarked numbers belong to inactive results.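 The calls were made as follows: active = gene knockdowns whose robust z-score for IL-1 alpha signal is at least 2 or at most -2, so actives lie on both sides; inactive = the rest.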

The assay is described as follows: Components of the Cytosolic LPS Sensing Pathway: Gene Identification via Genome-wide siRNA Screen.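 Also: robust z of the log signal after scaling to non-targeting control siRNA wells of the plate.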 As to conditions: RAW264.7 macrophages, IL-1a HTRF, actives lie on both sides, screened at 100 nM (by protocol), cells primed 5 h with Pam3CSK4 first. The method in brief:
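Read-out: IL-1a HTRF on supernatant, divided by plate negative-control median ×100, log-transformed and converted to robust z-score. Cells were RAW264.7 given 100 nM siRNA, Pam3CSK4-primed 5 hours, then LipidA-transfected 24 hour.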
With GGCCGAGAGUAUUUCUACATT against Efna5, the z-score was -0.254.

Regarding GCUGGAUUAUUUGAGAGUCTT against Trim62, the z-score is 2.17 (active).

Turning to CCUGGAAACUAUUUUGAUGTT against Katnal2, the z-score is 0.0379.

With GUCCCACUCAGGAGAAUUUTT against Lrrc61, the z-score is 0.917.

Regarding CAGCGGCCGCGCUUCACCGTT against 4930404N11Rik, the z-score was 0.92.

For the sequence GGGUAUUUCCUGGUGGAUUTT against Mrps6, the z-score is 0.221.

For the sequence GGAGACCAAAAAGAAAUAATT against Cmas, the z-score is 0.622.

With GGAUUGAAGUCCCUUUACUTT against Zdhhc16, the z-score is 2.27 (active).

With GGAAGAGCAUAAAAUGUCATT against Trps1, the z-score was -0.695.

With GGGAGAUCAUGAUAGCAGCTT against Cox5b, the z-score is -0.828.

Turning to GGUUUAACUAGAAUUUGGUTT against Cyp2ab1, the z-score was 1.75.

Turning to GCCUAAGAACGAUGACACUTT against Surf2, the z-score was 0.179.

On to GGCCUUCAACGAUUCAAUCTT against Olfr770, for which the z-score is 1.35.

Turning to GCGCACAGUACAUUCAUUUTT against Drd5, the z-score is 3.62 (active).

With GUACCCAAAAUGUUGAUGATT against Olfr979, the z-score is 0.794.

Regarding GGAUUCACUGUUUUAUUCUTT against Fap, the z-score was 0.282.

For the sequence GGCUGUGGAUUUCUCUCUGTT against Kng1, the z-score was -0.334.

As for GCUAGAAUUCAUGUUUCGUTT against Dgkg, the z-score was 0.487.

Regarding CGUUCUUGAGAGUCGAUCATT against Smoc2, the z-score was -0.19.

In the case of GGCUGUAAAACUCUGGUUUTT against Vmn1r195, the z-score was 2.82 (active).

CCAUCUAUGGUAUGGAGCGTT against Abcg4: the z-score was 0.606.

With GGUGUCUGAUGAUGAAUAUTT against Cnnm3, the z-score is 0.322.

As to GGACUACUUCCCAAGAAUUTT against Gle1, the z-score was 0.365.

In the case of CCAAAGUCAUAAUUCCAACTT against Timm23, the z-score was 0.202.

Take GGGAGAAGAAUUUGAACAGTT against Ak1: the z-score was 0.557.

As for GGAGAUUUCUGAAACUAGATT against Tiaf2, the z-score was -2.09 (active).

Consider GGCGUGUCUUGAUAGAAAUTT against Tesmin, for which the z-score was 0.652.

Consider “GGUCUGGAGACUUUCAGUCTT against Hexa”, for which the z-score is 0.521.

For the sequence GCAUCUCCUGCCAAAGCAGTT against Ms4a2, the z-score is -0.381.

With GGCAGAACCCACUGAGAAATT against Pakap, the z-score was -0.349.

GGUUUUCCCUCCAGAUGAGTT against Mtch1: the z-score is -0.336.

Take GGAUUUUCAUCGUGCUUUGTT against Necab3: the z-score was 1.23.

For “GGACAAGAUUGUAUCUGCATT against Olfr1507”, the z-score was -0.56.

For the sequence GGUGUAUCGGAACAGUGAGTT against Det1, the z-score is -2.8 (active).

On to GGCAGCAAGGAAACUAUUATT against Kpna3, for which the z-score is 1.39.

For the sequence CCUUGUAUGGAGAUAUUCCTT against Aph1b, the z-score was -0.573.

As for CGAAAGCACACACGUAGAATT against Erdr1, the z-score was 0.391.

As to GGACUUUUGGCACUCUUAUTT against Snx10, the z-score is 0.127.

As to GGAAUGGACCUCAAAAUUGTT against Vmp1, the z-score is 0.532.

Take GGAAAGUUGUGAACUCUAATT against Olfr1157: the z-score is 0.583.

Take CCACAUCUGAGACUAUUCATT against Crhr1: the z-score is 2.46 (active).

For GCAUUCAGAAAGUGUAUAATT against Tspan3, the z-score is -0.0953.

Regarding GGUGAAUCUAUUUACCUGCTT against Fam71d, the z-score was 0.317.

As to GCUCGUUCGCCUAGAAUUGTT against Mycbp, the z-score was 0.529.

For GCUAGAAGCCUGACAUUUUTT against Tbca, the z-score is -0.538.

In the case of GGGAGCAAACGAGAAGAUATT against Gjd2, the z-score is 4.09 (active).

As to CCAGAAACUAGCCUACUACTT against Vgll2, the z-score is 0.395.

As to CCAGAUGCUAUGCUAGGGATT against Clec4a1, the z-score is -0.0541.

As for GCAAAACACACUGAUGGUGTT against Stx16, the z-score was 0.835.

For the sequence GCUAAUCCAGGACUGUUUATT against Trim14, the z-score was -1.66.

Consider GGGAGCUAAUGAGCAAGGATT against Galk1, for which the z-score is 2.5 (active).

Turning to GGAUAUUCAAAUGGGUGCCTT against Bcl7b, the z-score was 0.538.

With GGAAAAAUCAAAAGUGUUGTT against Tamm41, the z-score is -1.55.

Consider GGGUUCAAAAGCCCAUAUUTT against Gm6787, for which the z-score is 0.206.

Turning to GGGUCUCAAAGCAGUUUUUTT against Rhoj, the z-score was 3.99 (active).

Take GGGAAAAUCCACUUUUAAGTT against Hs2st1: the z-score is -0.0469.

As for GGUCAUCGUGUGCAACCUCTT against Zcchc3, the z-score was -3.24 (active).

For “GCUCUCCAUUACGUGCUUGTT against Rrp9”, the z-score was 1.39.

On to GGACAGCUCUCUCCAUACATT against Tlr9, for which the z-score was 0.653.

As for GCAUACCUCCGUAUUGUGATT against Snx30, the z-score is -0.868.

In the case of GCUGAGUCCAUUGAAGAAGTT against Pebp4, the z-score is 0.255.

As to GGGUAUUUUGACAAUUUGGTT against Lrig3, the z-score is -0.576.

As for GCAAUGGACUACUGCUGCUTT against Olfr704, the z-score was -2.26 (active).

As for GGACAGCUCUCAGAAUUCUTT against Ctse, the z-score was -1.13.

Consider GGUGCCAUUGAUUCUGUAGTT against Smim10l2a, for which the z-score is -0.807.

GGACGAGAAUCAAGAGCAGTT against Cdkn1c: the z-score was -0.0249.

Consider CCUAGAUUAAAUACUCGGATT against Saxo2, for which the z-score was 1.45.

In the case of GGACAAAAGAUUCUUCAUCTT against Map1b, the z-score was 2.93 (active).

With GCUUCUCAGAAGAUGUACUTT against Rgs16, the z-score was -1.06.

Regarding GCGGAUGCAAAUCGAUGAATT against Cep135, the z-score is -0.507.

In the case of GGUCUAUGUACUGUCCUGATT against Otop2, the z-score was 0.0413.

As for GGACUUUCUUAACUACACUTT against Slc2a3, the z-score is 0.865.

With GGCUCCUAGCUGUUUCAGUTT against Hormad1, the z-score was -1.62.

Take GGCUUACAAAAAGUACAUCTT against Tpt1: the z-score is 4.36 (active).

For the sequence GGUGAAGAAAGCACUGUUUTT against Olfr980, the z-score is 0.0649.

In the case of GGAAGUGGACCAUUUCUUUTT against Olfr1359, the z-score is 0.719.

For the sequence GGCCAUGAUUGUGUUUCAGTT against Tspan8, the z-score was 1.76.

GGUAAAAGACUAAAGAAGATT against Coch: the z-score is -0.485.

Turning to GCCAUAUCAACUCAGAUCATT against Ssh2, the z-score was 5.04 (active).

In the case of GGAGUCUCCUUAUAUUAAUTT against Alcam, the z-score is 0.896.

As for GGCCAGGAAAGAUACAGGATT against Rab3c, the z-score was 0.486.

Turning to CCCAGCUAGACAGUCUUUCTT against Il11, the z-score is 2.58 (active).

Consider GCCACCGAACCUAUAAAGCTT against Scd4, for which the z-score is 0.265.

In the case of “GGCACCUGUUAAAAAUGAATT against Prag1”, the z-score is -0.771.

Consider GGAGCUCGCCAAAAGGAAGTT against Cep19, for which the z-score was 1.97.

In the case of CCUUAUGAAUCCCGAGUACTT against Bmp6, the z-score is -0.0506.

As to GCCUCUCUCUAUCUAUGCATT against Tob2, the z-score was -2.2 (active).

For the sequence CGGGAAUAAGAUCUUUCUGTT against Zbtb22, the z-score is 1.43.

Regarding GGAAUAAGGCGAGUUGGAATT against Serbp1, the z-score was 0.493.

Take GGUAACAUCUAUAUAUCACTT against Rb1: the z-score was 1.56.

Take GCCCACGUACAGAAAACAGTT against Aox2: the z-score is -1.72.

As to GGGUCACACUUCAUGGCUUTT against Pofut1, the z-score was -2.07 (active).

As for GGCAACUUUGAAGUCUUGATT against Dntt, the z-score was -0.488.

With GGGUGUUGAUGUCAUUGUGTT against Dbn1, the z-score was 1.51.

CGCAUUUUAGUUCAUCUGUTT against Sowahb: the z-score was -0.669.

GGGAAAUGCUUCUAAAAAUTT against Pcdhb11: the z-score is 0.377.

Take GCGAUCUAGAAAUUGACAATT against St13: the z-score was -0.59.

CGGAAGAAGUUAUUUAGAATT against 1700006J14Rik: the z-score is 0.87.

For the sequence GGACAAACGGGAAAAGAAGTT against Sprr2d, the z-score was -2.04 (active).

As to CCUUGGAAUGCAUAGCCAATT against Sdk1, the z-score is 0.285.

In the case of CGACAAUGCCAUCGAUUCGTT against Sdc3, the z-score was 0.0399.

Regarding GCAGAAGUUAAGAUGCAUATT against Usf1, the z-score is 2.02 (active).

As to CCGGUAUUUAGGAACUGCCTT against Irak2, the z-score was -1.66.

Consider CGAUUUAAAGUAGUAGUGGTT against Dusp28, for which the z-score was -1.13.

In the case of GGCUUCCUUCAGUGAGAAUTT against 1810065E05Rik, the z-score is -2.02 (active).

With GCAUGUGUACCAUUUACCUTT against Prdx1, the z-score is 1.87.

GUUUAUGGCCUCCUGUUGCTT against Gpbar1: the z-score was -0.773.

Regarding GGCGAUGGAAAGACUGCACTT against Hus1b, the z-score is 0.311.

(Values after PubChem BioAssay AID1508600 (Functional Genomics Laboratory (NCATS/FGL), 2020).)
